# From ChEMBL document CHEMBL3988442, “University of Dundee, Small-Polar-MMV Screening Library” (2021)
# For some of these results: Entries with a potency or affinity are not part of this list.
# How the values were obtained:
# Parameters in all cases: scale not given: direction of the effect not stated beside the values
# [1] = target: Protein translocase subunit SecA (Escherichia coli (strain K12)) (UniProt P10408); assay: Assay to Identify E. coli SecA ATPase Inhibitors; assay type: functional; conditions: 30 µM
# [2] = target: T1, Ubiquitin-activating enzyme e1, putative (Leishmania donovani (strain BPK282A1)) (UniProt E9BSI1); assay: Leishmania donovani Ubiquitin Activating Enzyme (LdE1); assay type: functional; conditions: 30 µM
# T1 sequence (whole entry): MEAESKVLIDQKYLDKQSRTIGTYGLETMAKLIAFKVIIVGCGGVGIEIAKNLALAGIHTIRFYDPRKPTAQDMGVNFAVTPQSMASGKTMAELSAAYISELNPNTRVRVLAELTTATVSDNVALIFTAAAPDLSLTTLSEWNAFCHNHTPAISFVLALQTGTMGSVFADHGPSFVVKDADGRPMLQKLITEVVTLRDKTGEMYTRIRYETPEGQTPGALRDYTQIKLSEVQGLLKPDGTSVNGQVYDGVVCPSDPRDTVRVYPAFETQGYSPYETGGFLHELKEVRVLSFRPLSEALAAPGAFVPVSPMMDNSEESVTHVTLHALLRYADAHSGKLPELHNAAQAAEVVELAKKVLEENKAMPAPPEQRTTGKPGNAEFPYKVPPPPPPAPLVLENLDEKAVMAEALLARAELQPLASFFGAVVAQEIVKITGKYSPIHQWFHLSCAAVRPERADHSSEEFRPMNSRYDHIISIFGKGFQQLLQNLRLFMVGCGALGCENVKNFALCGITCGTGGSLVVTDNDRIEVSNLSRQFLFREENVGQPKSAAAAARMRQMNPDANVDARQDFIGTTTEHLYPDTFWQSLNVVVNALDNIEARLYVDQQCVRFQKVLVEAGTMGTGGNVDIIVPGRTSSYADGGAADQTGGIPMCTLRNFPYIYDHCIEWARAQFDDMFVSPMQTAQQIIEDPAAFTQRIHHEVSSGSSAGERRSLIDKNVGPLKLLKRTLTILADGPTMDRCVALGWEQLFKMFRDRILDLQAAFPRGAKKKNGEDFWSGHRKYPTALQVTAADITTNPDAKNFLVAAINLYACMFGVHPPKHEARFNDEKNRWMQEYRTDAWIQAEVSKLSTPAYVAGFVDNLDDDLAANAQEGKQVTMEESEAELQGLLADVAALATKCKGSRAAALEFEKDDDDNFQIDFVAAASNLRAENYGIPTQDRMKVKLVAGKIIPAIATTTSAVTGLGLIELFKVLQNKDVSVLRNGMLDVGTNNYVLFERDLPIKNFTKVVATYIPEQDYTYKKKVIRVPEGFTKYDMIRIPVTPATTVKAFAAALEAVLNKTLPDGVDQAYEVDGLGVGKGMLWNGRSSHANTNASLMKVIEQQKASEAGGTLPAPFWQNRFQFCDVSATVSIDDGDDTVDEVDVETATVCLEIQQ
# [3] = target: AMP-activated protein kinase, AMPK (Homo sapiens) (UniProt P54646+O43741+P54619+Q9UGJ0+Q9Y478+Q13131+Q9UGI9); assay: AMP-dependent Kinase enzyme assay. An in vitro enzyme assay that detects ADP turnover that is directly proportional to AMPK activity. This uses naive AMPK that is activated during the assay with MK-8722; assay type: functional; conditions: 30 µM
# [4] = target: Sialic acid-binding Ig-like lectin 9 (Homo sapiens) (UniProt Q9Y336); assay: Hs-Siglec9 ALPHAscreen SOP 20170721; conditions: 10 µM
# Trypanosoma cruzi = assay: Trypanosoma cruzi phosphomannomutase and mannose-1-phosphate guanylyltransferase assay; assay type: functional; conditions: 10 µM
# [5] = target: T2, Arginase-2, mitochondrial (Homo sapiens) (UniProt P78540); assay: in vitro enzyme assay to detect the production of urea directly proportional to the activity of Arginase II; assay type: functional; conditions: 33.3 µM; further: in the data most compounds retested in dose-response had high values
# T2 sequence (whole entry): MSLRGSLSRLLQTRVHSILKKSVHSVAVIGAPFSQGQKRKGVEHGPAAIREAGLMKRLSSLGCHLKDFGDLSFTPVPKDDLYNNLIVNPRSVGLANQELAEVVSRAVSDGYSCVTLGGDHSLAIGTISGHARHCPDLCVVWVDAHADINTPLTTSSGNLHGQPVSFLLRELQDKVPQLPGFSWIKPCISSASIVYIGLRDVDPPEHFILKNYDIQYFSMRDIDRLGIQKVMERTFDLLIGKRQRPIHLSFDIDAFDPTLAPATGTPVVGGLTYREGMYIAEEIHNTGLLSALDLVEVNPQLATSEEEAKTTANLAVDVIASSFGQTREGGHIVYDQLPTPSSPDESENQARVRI
# [6] = target: T3, Proteasome subunit beta (Trypanosoma cruzi) (UniProt O96673); assay: Trypanosoma cruzi proteasome chymotrypsin-like activity (TcProtChymo) assay.; further: in the data most compounds retested in dose-response had high values; assay type: functional; conditions: 9.37 µM
# T3 sequence (whole entry): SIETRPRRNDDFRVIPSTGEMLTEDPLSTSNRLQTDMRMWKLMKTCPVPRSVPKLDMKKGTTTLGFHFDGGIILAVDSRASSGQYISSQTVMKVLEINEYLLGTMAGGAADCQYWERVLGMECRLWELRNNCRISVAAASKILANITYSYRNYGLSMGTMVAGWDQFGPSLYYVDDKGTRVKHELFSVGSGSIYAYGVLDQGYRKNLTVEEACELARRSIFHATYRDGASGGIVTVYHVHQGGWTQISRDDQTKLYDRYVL
# Homo sapiens = species: Homo sapiens; assay: To identify inhibition of the IFN signalling (Jak-Stat) pathway via expression of an eGFP reporter gene under the control of an IFN-stimulated response element (ISRE) containing MxA promoter.; assay type: functional; conditions: 30 µM
# [7] = target: T4, Tyrosyl-tRNA synthetase, putative (Trypanosoma cruzi (strain CL Brener)) (UniProt Q4DSP6); assay: Trypanosoma cruzi tyrosyl tRNA synthetase (TcYRS) _High Tyrosine SOP; assay type: functional; conditions: 30 µM; further: in the data most compounds retested in dose-response had high values
# T4 sequence (whole entry): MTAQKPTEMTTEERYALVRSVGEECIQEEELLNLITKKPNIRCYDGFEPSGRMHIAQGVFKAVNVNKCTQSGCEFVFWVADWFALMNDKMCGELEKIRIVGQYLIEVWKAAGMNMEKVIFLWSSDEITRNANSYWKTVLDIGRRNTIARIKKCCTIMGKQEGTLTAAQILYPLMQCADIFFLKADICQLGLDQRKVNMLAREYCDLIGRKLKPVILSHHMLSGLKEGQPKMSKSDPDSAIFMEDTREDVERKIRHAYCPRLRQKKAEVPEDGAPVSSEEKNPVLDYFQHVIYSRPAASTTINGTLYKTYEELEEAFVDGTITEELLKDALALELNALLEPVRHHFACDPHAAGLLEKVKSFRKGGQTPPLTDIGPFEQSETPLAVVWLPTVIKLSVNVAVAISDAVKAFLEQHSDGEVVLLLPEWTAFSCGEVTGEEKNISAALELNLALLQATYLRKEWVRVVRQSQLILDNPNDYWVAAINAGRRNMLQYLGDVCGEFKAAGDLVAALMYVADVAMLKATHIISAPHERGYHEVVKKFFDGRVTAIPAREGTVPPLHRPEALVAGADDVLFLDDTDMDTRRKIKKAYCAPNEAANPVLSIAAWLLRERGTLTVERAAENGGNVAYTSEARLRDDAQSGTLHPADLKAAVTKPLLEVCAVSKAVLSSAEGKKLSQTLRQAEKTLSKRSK
# [8] = target: T4, Tyrosyl-tRNA synthetase, putative (Trypanosoma cruzi (strain CL Brener)); assay: Trypanosoma cruzi tyrosyl tRNA synthetase (TcYRS) SOP; assay type: functional; conditions: 30 µM
# [9] = target: Chromo domain-containing protein 1 (Saccharomyces cerevisiae (strain ATCC 204508 / S288c) (Baker's yeast)) (UniProt P32657); assay: ScCHD-1 Enzyme Inhibition Assay; assay type: functional; conditions: 30 µM; further: in the data most compounds retested in dose-response had high values
# Chain of Chromo domain-containing protein 1 (Saccharomyces cerevisiae (strain ATCC 204508 / S288c) (Baker's yeast)) (P32657 whole entry, the tested form may be a part): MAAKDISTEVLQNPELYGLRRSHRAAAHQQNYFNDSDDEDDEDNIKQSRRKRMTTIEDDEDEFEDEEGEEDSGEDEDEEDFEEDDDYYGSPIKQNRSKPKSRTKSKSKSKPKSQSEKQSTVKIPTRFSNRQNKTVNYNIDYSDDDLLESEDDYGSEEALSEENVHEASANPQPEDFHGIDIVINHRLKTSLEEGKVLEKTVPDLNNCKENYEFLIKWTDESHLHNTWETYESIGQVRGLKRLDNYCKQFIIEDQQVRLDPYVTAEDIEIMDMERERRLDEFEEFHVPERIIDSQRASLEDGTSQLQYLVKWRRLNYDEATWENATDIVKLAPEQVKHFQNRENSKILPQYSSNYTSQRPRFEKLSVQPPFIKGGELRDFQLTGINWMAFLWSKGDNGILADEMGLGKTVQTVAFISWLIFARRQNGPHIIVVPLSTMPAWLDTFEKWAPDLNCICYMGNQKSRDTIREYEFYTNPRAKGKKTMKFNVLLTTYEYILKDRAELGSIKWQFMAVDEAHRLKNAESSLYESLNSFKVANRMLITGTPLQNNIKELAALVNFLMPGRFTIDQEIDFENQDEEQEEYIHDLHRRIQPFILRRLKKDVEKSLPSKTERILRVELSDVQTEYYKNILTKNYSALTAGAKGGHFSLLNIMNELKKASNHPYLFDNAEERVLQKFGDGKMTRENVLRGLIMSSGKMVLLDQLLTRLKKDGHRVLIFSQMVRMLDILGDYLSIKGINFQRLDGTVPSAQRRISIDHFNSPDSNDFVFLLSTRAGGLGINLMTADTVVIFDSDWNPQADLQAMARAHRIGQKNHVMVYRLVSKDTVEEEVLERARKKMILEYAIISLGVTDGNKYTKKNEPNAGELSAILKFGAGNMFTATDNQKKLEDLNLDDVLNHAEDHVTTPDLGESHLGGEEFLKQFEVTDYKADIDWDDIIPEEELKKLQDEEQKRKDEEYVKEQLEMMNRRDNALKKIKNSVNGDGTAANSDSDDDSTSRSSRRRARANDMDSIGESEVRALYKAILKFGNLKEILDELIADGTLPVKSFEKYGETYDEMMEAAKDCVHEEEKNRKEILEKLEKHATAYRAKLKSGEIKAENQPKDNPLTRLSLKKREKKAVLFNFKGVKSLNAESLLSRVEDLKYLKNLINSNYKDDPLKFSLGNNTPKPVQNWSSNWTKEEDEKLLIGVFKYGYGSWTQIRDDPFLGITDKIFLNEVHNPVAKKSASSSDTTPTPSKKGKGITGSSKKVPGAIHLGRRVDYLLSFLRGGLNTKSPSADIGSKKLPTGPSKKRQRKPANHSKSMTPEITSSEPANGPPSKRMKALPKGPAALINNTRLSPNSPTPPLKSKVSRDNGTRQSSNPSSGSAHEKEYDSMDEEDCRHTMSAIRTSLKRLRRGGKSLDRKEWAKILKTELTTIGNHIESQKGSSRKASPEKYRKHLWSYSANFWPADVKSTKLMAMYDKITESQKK
# Chain of Protein translocase subunit SecA (Escherichia coli (strain K12)) (P10408 whole entry): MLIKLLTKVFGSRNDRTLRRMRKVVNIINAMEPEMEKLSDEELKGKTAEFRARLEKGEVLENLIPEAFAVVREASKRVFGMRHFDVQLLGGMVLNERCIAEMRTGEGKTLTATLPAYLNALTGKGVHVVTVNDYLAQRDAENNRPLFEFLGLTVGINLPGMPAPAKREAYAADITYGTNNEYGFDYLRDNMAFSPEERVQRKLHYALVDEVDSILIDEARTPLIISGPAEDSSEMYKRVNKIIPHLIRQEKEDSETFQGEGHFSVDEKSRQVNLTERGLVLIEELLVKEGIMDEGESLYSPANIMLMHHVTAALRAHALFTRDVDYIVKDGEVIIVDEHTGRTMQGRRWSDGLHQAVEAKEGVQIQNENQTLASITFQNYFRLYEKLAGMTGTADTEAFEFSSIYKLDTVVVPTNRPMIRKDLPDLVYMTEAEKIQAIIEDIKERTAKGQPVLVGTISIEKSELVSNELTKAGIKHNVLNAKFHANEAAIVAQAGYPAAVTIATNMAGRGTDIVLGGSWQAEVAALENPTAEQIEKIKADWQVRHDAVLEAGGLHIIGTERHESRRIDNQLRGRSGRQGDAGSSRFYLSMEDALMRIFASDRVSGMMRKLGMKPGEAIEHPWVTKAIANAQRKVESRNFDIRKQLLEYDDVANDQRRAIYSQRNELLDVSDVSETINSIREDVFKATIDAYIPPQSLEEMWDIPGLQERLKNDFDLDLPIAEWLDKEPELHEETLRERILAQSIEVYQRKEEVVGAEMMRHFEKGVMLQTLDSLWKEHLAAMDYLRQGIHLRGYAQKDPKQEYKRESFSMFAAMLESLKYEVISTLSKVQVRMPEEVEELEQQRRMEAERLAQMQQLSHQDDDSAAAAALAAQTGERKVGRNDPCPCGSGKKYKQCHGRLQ
# Chain of Sialic acid-binding Ig-like lectin 9 (Homo sapiens) (Q9Y336 whole entry): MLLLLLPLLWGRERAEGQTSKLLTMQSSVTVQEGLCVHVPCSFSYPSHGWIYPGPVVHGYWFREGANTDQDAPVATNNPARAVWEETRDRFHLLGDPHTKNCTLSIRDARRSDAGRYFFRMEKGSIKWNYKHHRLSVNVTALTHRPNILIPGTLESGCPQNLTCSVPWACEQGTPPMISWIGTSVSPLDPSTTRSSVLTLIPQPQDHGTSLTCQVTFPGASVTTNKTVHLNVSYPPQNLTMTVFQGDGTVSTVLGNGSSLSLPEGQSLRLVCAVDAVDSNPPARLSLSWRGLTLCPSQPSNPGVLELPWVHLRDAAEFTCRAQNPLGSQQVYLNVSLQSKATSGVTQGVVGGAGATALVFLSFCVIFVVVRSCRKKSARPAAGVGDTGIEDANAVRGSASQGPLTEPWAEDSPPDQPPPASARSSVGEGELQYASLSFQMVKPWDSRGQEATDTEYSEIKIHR
Structure (SMILES),Percent Effect [1],Percent Effect [2],Percent Effect [3],Percent Effect [4],Percent Effect (Trypanosoma cruzi),Percent Effect [5],Percent Effect [6],Percent Effect (Homo sapiens),Percent Effect [7],Percent Effect [8],Percent Effect [9]
CN1N=C(C(=O)Nc2cc(F)ccc2OCC2CCCO2)CCC1=O (stereo not given),-1.5%,-5.2%,12%,2.24%,7.3%,-6.41%,6.25%,-6.34%,1.94%,2.44%,-8.4%
Cc1nc(C)n(CC2CCCN(Cc3cccc(C#N)c3)C2)n1 (stereo not given),-3.63%,-18.9%,-7.23%,5.42%,-1.23%,-7.62%,5.59%,3.79%,6.4%,13.6%,-5.48%
Cc1ncsc1CN1C[C@@H](OCC2CC2)[C@H]2OCCC[C@H]21,-6.87%,8.11%,-8.86%,32.2%,4.79%,-0.248%,24.3%,-4.12%,5.38%,16.1%,-8.25%
O=c1nc(SCc2cccnc2)c2c(n1CCO)CCC2,-1.99%,13.7%,-3.57%,7.9%,0.588%,5%,15.8%,16.7%,6.45%,15%,-7.2%
COc1nc2c(cc1C(=O)N1C[C@H](N)C[C@H]1C(=O)NC(C)C)CCC2,-3.3%,18.1%,-10.6%,9.06%,6.51%,8.83%,16.3%,9.52%,6.32%,15.4%,-4.1%
CC(=O)N1CCN(C(=O)c2cnn(-c3ccccc3Cl)c2)CC1,-5.95%,21.6%,-7.37%,17.5%,6.32%,-8.82%,9.19%,13.8%,8.37%,18.5%,-9.57%
CC(=O)Nc1ncc(S(=O)(=O)Nc2ccc(F)cc2F)s1,-1.2%,9.33%,-2.12%,-4.17%,-6.68%,-5.11%,19%,12.9%,3.17%,10.3%,-9.04%
Cc1cc(F)ccc1S(=O)(=O)NCc1cccc(C(=O)N2CCCC2)c1,-5.18%,15.6%,2.25%,0.935%,2.64%,-12%,2.34%,26.5%,6.67%,9.41%,-12.9%
Cc1cnn(CC2CCCCN2CCC(=O)Nc2cc(C)on2)c1 (stereo not given),-4.7%,3.8%,-0.138%,0.417%,0.308%,-1.07%,11.7%,-10.4%,1.04%,12.7%,-13.7%
CC(=O)Nc1nc(C(=O)N2CCCC2c2noc(C)n2)cs1 (stereo not given),-6.47%,-5.2%,10.4%,-6.87%,-7.12%,2.13%,-2.2%,22.6%,-1.94%,-17.1%,-6.82%
COCCN1CCOCC2(CCCN(Cc3ccc(C)o3)C2)C1 (stereo not given),-2.04%,13.3%,0.538%,-2.47%,5.6%,-42.1%,8.55%,-12.1%,3.12%,2.5%,-9.46%
CC(C)c1nc(C2CCCN(C(=O)CCCn3cncn3)C2)no1 (stereo not given),-4.23%,21.6%,-6.76%,9.76%,2.36%,-10.4%,12.1%,-60.1%,8.37%,16.1%,-12.8%
O=C(NCCNCC1CNc2ccnn2C1)c1ccc(F)cc1 (stereo not given),-2.2%,8.11%,-6.99%,25.4%,8.3%,0.476%,11.6%,-0.126%,5.82%,14.6%,-2.41%
Cc1noc(C)c1CCC(=O)N1CCN(CCn2cncn2)CC1,-2.87%,4.17%,-6.26%,2.38%,0.68%,1.77%,21.1%,-11.6%,8.42%,10.3%,-3.13%
Cc1nc2cc(C(=O)N3CCCC(n4cncn4)C3)ccc2n1C (stereo not given),-4.14%,5.41%,-2.29%,11.4%,9.75%,-0.924%,-5.21%,0.593%,3.96%,13.4%,-2.87%
CC1COCCN1Cc1nc(-c2cccs2)no1 (stereo not given),-2.46%,10.8%,138%,-4.28%,-3.49%,-2.4%,11.5%,13.2%,4.43%,13.6%,-7.61%
O=C(c1cc(=O)[nH]c(=O)[nH]1)N1CCCCC1c1nc2cc(F)ccc2[nH]1 (stereo not given),-4.1%,1.39%,2.15%,-1.84%,1.07%,3.97%,6.14%,-12.1%,3.16%,7.69%,-2.87%
CC(C)CNC(=O)[C@H]1CCS(=O)(=O)[C@@H]2CN(Cc3ccc(Cl)cc3)C[C@H]12,-2.67%,2.7%,-1.66%,-4.02%,1.17%,2.5%,22.7%,-6.94%,11.9%,13.4%,-1.05%
COc1cccc(OCc2cc(C(=O)NC[C@H]3CCCN3)n[nH]2)c1,-3.48%,15.3%,-5.03%,30.2%,3.4%,15.4%,7.19%,-6.81%,1.05%,12.8%,-5.02%
COC(=O)c1cccc(C(=O)N2CCCCC2CCn2ccnc2C)c1 (stereo not given),-7.31%,8%,0.551%,4.41%,0.487%,-0.521%,25.5%,13.4%,3.83%,11.1%,-2.11%
